{
  "source": "PubChem BioAssay AID489025",
  "about": "(Southern Research Specialized Biocontainment Screening …, 2010)",
  "note": "About 790 (34%) of roughly 2,300 compounds were called active. This is one part of the list. Entries with a potency or affinity are not part of this list. A number with no mark means an inactive call. The rule behind the calls is not given here.",
  "data": [
    {"assay": "THP-1 cell cytotoxicity, dose response, cytotoxicity control for non-replicating M. tuberculosis project (AID 489025)", "conditions": "THP-1 cell viability; series mostly up to 40 µM; viability: at the top concentration", "units": {"viability": "%"}, "values": [
      {"smiles": "O=C(Nc1ccc(Br)cc1)c1cc([N+](=O)[O-])cc([N+](=O)[O-])c1", "viability": 92},
      {"smiles": "Cc1ccc(C(=O)CCNc2ccc(F)c(Cl)c2)o1", "viability": 116},
      {"smiles": "CCCCSc1nnc(-c2ccc(C)cc2)o1", "viability": 108},
      {"smiles": "CC1=NN(c2ccc(C(=O)O)cc2)C(=O)/C1=C\\c1ccc(OC(=O)c2cccs2)cc1", "viability": 112},
      {"smiles": "COc1ccc(C(=O)COC(=O)c2ccc([N+](=O)[O-])s2)cc1OC", "viability": 98.1},
      {"smiles": "O=C(N/N=C/c1cccs1)c1cncc(Br)c1", "viability": 101},
      {"smiles": "Cc1ccc(/C=N/NC(=O)c2ccncc2)s1", "viability": 114},
      {"smiles": "Cc1ccc(C(=O)N/N=C\\c2ccc[nH]2)cn1", "viability": 97.8},
      {"smiles": "CCC(=O)N/N=C/c1ccc(-c2ccc(Cl)cc2)o1", "viability": 103},
      {"smiles": "O=C(N/N=C/c1ccc(Br)s1)c1ccncc1", "viability": 112},
      {"smiles": "Cc1ccc(NC(=O)CC2SC3=NCCCN3C2=O)c(C)c1", "note": "(stereo not given)", "viability": 86.8},
      {"smiles": "CCC1CCC(c2nnc(-c3ccc([N+](=O)[O-])cc3)o2)CC1", "note": "(stereo not given)", "viability": 110},
      {"smiles": "Nc1ccc(Br)c2cccnc12", "viability": 110},
      {"smiles": "CCC(C)n1c(=S)[nH]c2ccccc2c1=O", "note": "(stereo not given)", "viability": 90.4},
      {"smiles": "CC(C)(C)OC(=O)N/N=C\\c1ccc([N+](=O)[O-])s1", "viability": 113},
      {"smiles": "O=C(N/N=C/c1ccc(Br)s1)c1cccnc1", "viability": 112},
      {"smiles": "COc1cc(/C=C2/C(=O)NN(c3cccc(F)c3)C2=O)ccc1OC(=O)c1ccco1", "viability": 111},
      {"smiles": "CCOc1ccc(Nc2ccc([N+](=O)[O-])c3nonc23)cc1", "viability": 83.1},
      {"smiles": "CS/C(Nc1cc(Cl)ccc1Cl)=C(/C#N)C(=O)c1ccco1", "viability": 72.6},
      {"smiles": "Cc1ccc(NC(=O)C(=O)NNC(=O)c2ccccc2C)cc1Cl", "viability": 86.4},
      {"smiles": "CCOC(=O)N1CCN(c2cc(C)c([N+](=O)[O-])cc2F)CC1", "viability": 92.8},
      {"smiles": "Cc1ccc(CN2CC(C(=O)OCc3ccccc3Cl)CC2=O)cc1", "note": "(stereo not given)", "viability": 121},
      {"smiles": "Cc1cccc(C)c1NC(=O)c1sc(N)nc1-c1ccccc1", "viability": 100},
      {"smiles": "Cc1ccc(NC(=O)c2noc(C(C)C)c2[N+](=O)[O-])cc1", "viability": 99.2},
      {"smiles": "Cc1ccc2cc(/C=N/NC(=O)[C@H](C)NC(=O)OC(C)(C)C)c(Cl)nc2c1", "viability": 84.4},
      {"smiles": "O=C(N/N=C/c1cccc(F)c1)c1c(O)c2ccccc2[nH]c1=O", "viability": 80.8},
      {"smiles": "CC(=O)Oc1ccc(/C=C2\\N=C(C3CCCCC3)OC2=O)cc1", "viability": 106},
      {"smiles": "COc1cc(N=c2ssnc2Cl)cc(OC)c1OC", "viability": 85.6},
      {"smiles": "O=C(CCSc1nnc(-c2ccncc2)o1)Nc1cccc(Cl)c1", "viability": 82.2},
      {"smiles": "CCn1ccc(C(=O)Nc2cccc(Cl)c2)n1", "viability": 99.6},
      {"smiles": "CCN1CCN(Cc2cc(C(C)(C)C)c(O)c(C(C)(C)C)c2)CC1", "viability": 107},
      {"smiles": "CC(=O)Nc1cccc(-c2nc3ccccc3c(=O)o2)c1", "viability": 93},
      {"smiles": "CCCCOC(=O)Cn1c(-c2ccccc2)nc2ccccc2c1=O", "viability": 107},
      {"smiles": "O=C(Nc1ccccn1)c1ccc(C(=O)c2ccccc2)cc1", "viability": 86.9},
      {"smiles": "CCCOC(=O)c1ccc(NC(=O)c2ccc(Br)o2)cc1", "viability": 70.8},
      {"smiles": "O=C(Nc1cccnc1)c1ccc(-c2ccc(Cl)cc2)o1", "viability": 78},
      {"smiles": "CC(C)(C)c1ccc(OCCC(=O)OCC(=O)NC2CC2)cc1", "viability": 97.6},
      {"smiles": "O=C(NC1CCOc2ccccc21)c1ccc(Cl)nc1", "note": "(stereo not given)", "viability": 104},
      {"smiles": "Cc1ccccc1-n1nnc2c(=O)oc3ccccc3c21", "viability": 117},
      {"smiles": "NC(=O)C1CCN(C2CC(=O)NC2=O)CC1", "note": "(stereo not given)", "viability": 125},
      {"smiles": "O=C(c1cc2ccccc2o1)c1nc2c(n1O)CCCCC2", "viability": 101},
      {"smiles": "O=C(Nc1ncc(Cc2ccccc2)s1)C1=NCCN1", "viability": 101},
      {"smiles": "CCOC(=O)Cc1ccc(NCc2ccc(Cl)cc2)cc1", "viability": 82.2},
      {"smiles": "CCOC(=O)C1(O)CC(C)=NN1C(=O)c1cccc(Br)c1", "note": "(stereo not given)", "viability": 88.5},
      {"smiles": "CCOC(=O)Cc1cc(=O)n2[nH]cc(-c3ccc(Cl)cc3)c2n1", "viability": 87.2},
      {"smiles": "CCOC(=O)c1c(C)nc2c3ccccc3ccn12", "viability": 113},
      {"smiles": "O=C1CC(N2CCN(c3ccccc3)CC2)C(=O)N1CCc1ccccc1", "note": "(stereo not given)", "viability": 97.6},
      {"smiles": "CCOc1ccc(NC(=O)COC(=O)C2(C)CC2(Cl)Cl)c([N+](=O)[O-])c1", "note": "(stereo not given)", "viability": 94.1},
      {"smiles": "Cc1ccc(Sc2ncccc2N)cc1", "viability": 104},
      {"smiles": "Cc1ccc2oc(=O)c3cc(C(=O)NCCCN4CCCCCC4)sc3c2c1", "viability": 80.9},
      {"smiles": "O=C(NCCCN1CCOCC1)c1ccc(CSc2ccc(Cl)cc2)cc1", "viability": 71.3},
      {"smiles": "CC(=O)N1CCC(=NNC(=O)c2cccs2)CC1", "viability": 112},
      {"smiles": "Cc1cccc(CSc2nnc(-c3ccco3)o2)c1", "viability": 94.8},
      {"smiles": "C#CCSc1nnc(-c2ccc(O)cc2)o1", "viability": 112},
      {"smiles": "C#CCSc1nnc(-c2ccc([N+](=O)[O-])cc2)o1", "viability": 92.9},
      {"smiles": "CCOc1ccc(CC(=O)N2N=C(C)CC2(O)C(F)(F)F)cc1", "note": "(stereo not given)", "viability": 103},
      {"smiles": "O=C(CNC1CCCC1)Nc1ccc(N2CCCCCC2)cc1", "viability": 91.9},
      {"smiles": "COc1cc(N=c2ssnc2Cl)cc(OC)c1", "viability": 117},
      {"smiles": "N#Cc1ccc(N=c2ssnc2Cl)cc1", "viability": 112},
      {"smiles": "CC(=O)Nc1ccc(NC(=O)[C@@H]2CCCC[C@@H]2C(=O)O)cc1", "viability": 85.2}
    ]}
  ]
}
